# HCV inh: qHTS Assay for Inhibitors of Hepatitis C Virus (HCV). Potency, µM (titrated, usually from 41.8 µM), inactives show at the highest dose activity change, negative = inhibition, actives largely listed as inhibitors. hit rate 3.4% among 340,000. AID 651820, 2012. Huh7.5.1 HCVcc-Cre infection, luciferase reporter, 44 h
#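 Infectious HCVcc-Cre (~0.5 moi) was added to cells just after compound, with cells seeded 4 h earlier at 1,000 per well. Luciferase activity after 44 h culture reported infection; substrate was incubated 15 min at room temperature before reading.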
# Pf growth 96h: Primary qHTS for delayed death inhibitors of the malarial parasite plastid, 96 hour incubation; hit rate 6.9% among 320,000; Potency, µM (series often up to 28.7 µM), for the others: at the highest dose activity change, negative = inhibition, most hits filed as inhibitors; P. falciparum luciferase reporter growth, 96 h; AID 504834, 2011
#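 Cell-based qHTS: luciferase-tagged P. falciparum in erythrocytes (2% hematocrit, 0.05% parasitemia final) incubated with compounds for 96 hours, 37 C, 5% CO2; luciferase detection reagent then added and luminescence measured.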
# Pf growth 48h: Primary qHTS for delayed death inhibitors of the malarial parasite plastid, 48 hour incubation. Potency, µM (titrated, usually from 28.7 µM), inactives show at the highest dose activity change, negative = inhibition, hits mostly inhibitors. hit rate 5.9% among 310,000. P. falciparum luciferase growth in erythrocytes, 48 h. AID 504832, 2011
#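 Parasite viability was followed by luminescence of a genomically integrated firefly luciferase. Cultures held 0.1% parasitemia at 2% hematocrit (final), incubated under 5% CO2 at 37 C.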
# AMA1 RON2 block: qHTS for Inhibitors of AMA1-RON; Towards Development of Antimalarial Drug Lead: Primary Screen. Potency, µM (titrated, usually from 58.2 µM), for inactives: at the highest dose activity change, negative = inhibition, most hits filed as inhibitors. Plasmodium falciparum AMA1 (3D7) - RON2 peptide interaction. AID 720542, 2013. AlphaScreen AMA1-biotinylated RON2 peptide binding. hit rate 0.2% among 360,000;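 further: 0% = vehicle wells and -100% = peptide control; nearly all actives have a fitted effect of over 45% in size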
#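 AMA1 (3D7) with his tag at 25 nM final met compounds first, then biotinylated RON2 peptide at 25 nM; detection used donor plus acceptor beads, 10 µg/mL apiece, read by AlphaScreen after 30 min at room temperature.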
# * marks the source's active call; other numbers are inactive results; i = inactive; ? = inconclusive; · = no result shown; [ ] = another dose, or the depositor's remark. A selection: hits, their analogues and other compounds. The true share with any hit is near 11%. The call rests on the fitted dose curve; in most records, active means well fitted curve in the direction sought with a large enough effect; inconclusive means small, poorly fitted or top-dose-only effect, or another doubt; inactive means no such curve, though single readings can be large; an effect the other way counts as inactive or inconclusive. Unless noted, on the % scale 0 is the no-effect control and ±100 the full control effect; potency means the concentration at half of the fitted maximal effect.
SMILES,HCV inh,Pf growth 96h,Pf growth 48h,AMA1 RON2 block
CSc1ccc(C(=O)C2CCCN(S(=O)(=O)c3c(C)noc3C)C2)cc1 (stereo unspecified),?,6%,-19%,-1%
CCn1c(SCC(=O)N/N=C/c2c[nH]c3ccccc23)nnc1-c1ccc(C(C)(C)C)cc1,?,10µM*,?,0%[2.32 µM]
CCOc1cc(NC(=O)C(C)C)c(OCC)cc1NC(=O)Nc1ccccc1,-10%,12µM*,-19%,3%
NC(=O)c1ccc(NC(=O)c2ccc3c(c2)CCN3S(=O)(=O)c2ccccc2)cc1,?,?,0%,-9%
O=C(Nc1ccc(F)cc1)c1sccc1SCc1cccc(C(F)(F)F)c1,7%,?,9.3µM*,94%
CC(=O)Nc1cccc(C(=O)OC(C(=O)c2ccc(C)c(C)c2)c2ccccc2)c1 (stereo unspecified),?,10µM*,?,-18%
CCn1c(=O)[nH]c2cc(C(=O)Nc3cc(C)cc(C)c3)ccc2c1=O,?,30%,4.7µM*,-19%
Cc1cc(C(=O)NNC(=O)c2ccc(Cl)c(S(N)(=O)=O)c2)c(C)o1,5%,·,·,-4%
Cn1c(N)c(C(=O)Nc2c(Cl)cccc2Cl)sc1=S,-4%,?,?,-2%
COc1ccc(C(=O)NC2CCCCC2)cc1OC1CCN(C(C)C)CC1,·,6.6µM*,?,3%
COC(=O)c1c(NC(=O)COC(=O)CNC(=O)c2cccc(OC(F)F)c2)sc(C)c1C,·,·,·,0%
c1ccc(Cn2nnc(CNc3ccccc3)c2-c2c(CNc3ccccc3)nnn2Cc2ccccc2)cc1,-6%,1.9µM*,2.6µM*,-19%
COc1cc(C(=O)Nc2ccc(S(=O)(=O)N3CCCCC3C)cc2)cc(OC)c1OC (stereo unspecified),13µM*,?,8.3µM*,-9%
CCC(C)c1ccccc1N1CC(C(=O)Nc2ccc(C)c(S(=O)(=O)N3CCOCC3)c2)CC1=O (stereo unspecified),3%,?,13µM*,6%
C[C@@H]1CN([C@@H](C)CO)C(=O)c2cc(Br)cnc2O[C@H]1CN(C)C(=O)Nc1ccc2c(c1)OCO2,·,·,·,-6%
OCCNc1nc(NCc2ccccc2)c2ccccc2n1,-26%,12µM*,?,-2%
CCN(CC)CCOC(=O)c1ccc(N/C=C(/C#N)c2nc(-c3ccc4c(c3)OCO4)cs2)cc1,10µM*,1.3µM*,1µM*,?
CCN(CC)c1ccc(/C=N/NC(=O)c2nnn(-c3nonc3N)c2-c2ccc(C)cc2)cc1,-5%,5.9µM*,?,19%
CCOC(=O)C1CCCN(c2nc3ccccc3nc2C(C#N)C(=O)OCCOC)C1 (stereo unspecified),-2%,8.3µM*,6.6µM*,-8%
O=c1nc(Nc2ccc([N+](=O)[O-])cc2)[nH]c(=O)[nH]1,15%,-8%,·,1%
Clc1ccc(-c2nnc3sc(-c4ccccn4)nn23)cc1,·,·,26%,·
CNc1nc(-c2ccc3c(c2)CCN3S(=O)(=O)c2ccccc2)c(C)s1,?,12%,?,4%
CCCCOc1cccc(C2/C(=C(\O)c3ccc4c(c3)OCCO4)C(=O)C(=O)N2CCN2CCOCC2)c1 (stereo unspecified),12%,?,-27%,1%
CSc1ccccc1OCc1cc(C(=O)NC(C)c2cnn(C)c2)no1 (stereo unspecified),-6%,?,17%,-15%
COCCNC(=O)C1CCCN(S(=O)(=O)c2c(C)noc2/C=C/c2cccs2)C1 (stereo unspecified),-11%,-3%,-19%,-8%
SMILES,HCV inh,Pf growth 96h,Pf growth 48h,AMA1 RON2 block
COc1ccc(C(C(=O)NC2CCCCC2)N(C(=O)CCl)c2ccc(OC)cc2)cc1 (stereo unspecified),1µM*,9.3µM*,-17%,-1%
CCOC(=O)c1c(C)[nH]c(C)c1C(=O)COC(=O)/C=C/c1cccc(C(F)(F)F)c1,-6%,?,15µM*,-6%
CCOC(=O)N1CCC(NC(=O)c2cc3cc4cc(OC)ccc4nc3o2)CC1,?,7.4µM*,2.9µM*,7%
CC12CCCCC1(O)[N+](=O)C1=C(CCCC1)N2[O-] (stereo unspecified),26%,4.1µM*,10%,-8%
CN1OC[C@@H]2CN[C@H](c3cccc(Oc4ccccc4)c3)C[C@@H]21,·,·,·,-6%
CCN(CC)CC(=O)Nc1ccccc1SCC(=O)Nc1ccsc1C(=O)OC,?,?,?,8%
CCC(=O)N1CCN(c2ccc(NC(=O)COc3ccccc3Cl)cc2)CC1,11µM*,5.9µM*,·,-2%
CN(C)S(=O)(=O)c1ccc(C(=O)NCc2nnc(SCC(=O)NCc3ccco3)o2)cc1,·,-15%,56%,-1%
COc1ccc(Nc2nc3ccccc3c(=O)[nH]2)cc1,6%,4.7µM*,2.1µM*,-9%
O=C(CN(c1ccc(F)cc1)S(=O)(=O)c1ccccc1)NCCSC1CCCCC1,-5%,?,6.6µM*,-2%
NS(=O)(=O)c1cccc(NC(=O)Cn2nc(C(=O)O)c3ccccc3c2=O)c1,22%,37%,17%,26%
COc1ccc(CNC(=O)CSc2nc(-c3ccccc3)cc(-c3cccs3)c2C#N)cc1,0%,6.6µM*,·,-2%
COc1ccc(N2CCN(C3CCCN(C(=O)CN4CCCC4=O)C3)CC2)cc1 (stereo unspecified),11%,?,-2%,-8%
CCn1c(CNC(=O)C2CCCCC2)cc2ccccc21,0%,9.3µM*,6%,2%
CC(C)Oc1ccc(CNC(=O)CCCN2C(=O)C(c3ccccc3)Oc3cccnc32)cc1 (stereo unspecified),11%,-8%,-20%,-5%
COC(=O)c1nc(N)sc1-c1ccc(Cl)cc1,-8%,?,9%,22%
CCN(CC)CCC(c1cc(OC)c(OC)c(OC)c1)c1c(OC)cc(OC)c2c(C)cc(=O)oc12 (stereo unspecified),7%,?,9.3µM*,-2%
O=C(CCOc1ccccc1)Nc1ccnn1C1CCN(CCc2ccccc2)CC1,?,13µM*,-21%,18%
CCCC(=O)NCC(c1cccs1)S(=O)(=O)c1ccc(Cl)cc1 (stereo unspecified),7%,2.6µM*,-21%,12%
CC(Cc1ccsc1)NC(=O)CCc1nnc(CCc2ccccc2)o1 (stereo unspecified),25%,?,-5%,-2%
COc1ccc(C(O)c2nc(-c3ccc(F)c(Cl)c3)cs2)cc1 (stereo unspecified),·,·,·,6%
CC[C@]12c3[nH]c4ccc(Cl)cc4c3CCN1C(=O)[C@@H](CC(=O)NCc1cccc(C(F)(F)F)c1)C[C@@H]2C(=O)N1CCN(C(=O)c2ccco2)CC1,32µM*,·,·,-26%
COc1ccc(Cn2c(O)c(/C=N/NC(=O)c3cccnc3)c3ccccc3c2=O)cc1,?,5.2µM*,13µM*,45%
Cc1cc(CCC(=O)O)c(C)cc1CCC(=O)O,15%,?,5.9µM*,-3%
Cc1cc(C)nc(Nc2ccc(N3CCOCC3)cc2)n1,8%,·,·,-7%
